{"source": "PubChem BioAssay AID1345085", "about": "(National Center for Advancing Translational Sciences (NCATS), 2018)", "test_system": "PA-1", "assay": "Confirmatory qHTS for gynecologic anti-cancer compounds from libraries of approved drugs and bioactive compounds; note: nearly all actives have a fitted effect of over 55% in size", "conditions": "gynecologic cancer cell panel viability, ATPlite luminescence, 48 h; series mostly up to 57.6 µM", "method_in_brief": "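Seeding 1,000 cells per well preceded overnight (16 h) attachment, after which 48 h drug treatment across 57.5 uM–0.977 nM (11 points) was applied. Remaining cellular ATP, detected by ATPlite luminescence, defined IC50.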", "note": "Records with an inconclusive call do not appear. Active and inactive are the calls of the source. Calls come from the whole dose curve; as a rule, active = well fitted cell-killing curve with a large enough effect; inconclusive = small, poorly fitted or top-dose-only effect, or effect the other way; inactive = no such curve, though single readings can be large or run the other way. Potency is the fitted concentration of half-maximal effect.", "data": [{"smiles": "C[C@H]1CCC/C=C/C2C[C@H](O)C[C@H]2[C@H](O)/C=C/C(=O)O1", "note": "(stereo partly drawn)", "values": [{"measurement": "Potency", "result": "172 nM (active)"}]}, {"smiles": "C[C@]12CC[C@H]3[C@@H](CCC4=CC(=O)CC[C@@H]43)[C@@H]1CC[C@@H]2OC(=O)CCc1ccccc1", "values": [{"measurement": "Potency", "result": "inactive"}]}, {"smiles": "CCOc1ccccc1-n1c(C(C)N2CCN(C(=O)COc3ccc(Cl)cc3)CC2)nc2ccccc2c1=O", "note": "(stereo not drawn)", "values": [{"measurement": "Potency", "result": "13700 nM (active)"}]}, {"smiles": "Cc1sc2c(c1C)C(c1ccc(Cl)cc1)=NC(CC(=O)OC(C)(C)C)c1nnc(C)n1-2", "note": "(stereo not drawn)", "values": [{"measurement": "Potency", "result": "1530 nM (active)"}]}, {"smiles": "O=C(O)Cc1ccccc1", "values": [{"measurement": "Potency", "result": "inactive"}]}, {"smiles": "C/C=C(/C)C(=O)O[C@H]1C(C)=C2[C@H]([C@@H]1OC(=O)CCCCCCC)[C@@](C)(OC(C)=O)C[C@H](OC(=O)CCC)[C@@]1(O)[C@H]2OC(=O)[C@@]1(C)O", "values": [{"measurement": "Potency", "result": "48.5 nM (active)"}]}, {"smiles": "C=C(C)[C@H]1Cc2c(ccc3c2O[C@@H]2COc4cc(OC)c(OC)cc4[C@@H]2C3=O)O1", "values": [{"measurement": "Potency", "result": "27.3 nM (active)"}]}, {"smiles": "CCNC(=O)C[C@@H]1N=C(c2ccc(Cl)cc2)c2cc(OC)ccc2-n2c(C)nnc21", "values": [{"measurement": "Potency", "result": "4320 nM (active)"}]}]}
